Screening data from PubChem.
Hits are enriched below; roughly 2.1% of the tested compounds scored in any of these assays.
LANA-H2B inh: blocks KSHV LANA binding to histone H2A/H2B; actives 0.6% (n = 320,000); inhibition, % (no concentration beside the values); AID 2629; cell-free LANA-H2A/H2B peptide, fluorescence polarization; in the data active = inhibition mostly above about 10%, no sharp cut-off; inactive = mostly below about 6.7%
SUMO Mot1 rescue: blocks SUMOylation pathway, rescuing yeast Mot1-301 growth | S. cerevisiae Mot1-301 growth rescue, ATP luminescence, 38.5C; percent above DMSO median, 100 means doubled | growth rescue, % at 18.8 µM | actives 1% (n = 320,000) | AID 2716;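 active = every valid replicate shows activation above 250% relative to neutral control wells; inactive = the rest, any valid replicate at or below 250%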;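 note: OY570 slx delta 5 strain wells were the positive control but not used for scaling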
IDE act: boosts human insulin-degrading enzyme activity in HEK cells; activation, % at 5.96 µM; AID 493087; actives 0.073% (n = 340,000); FAbeta-B cleavage, fluorescence polarization; 0% vehicle, 100% cell-free pure enzyme wells;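 active = activation above the mean of all tested compounds plus 3 SD, set per screening campaign, cut at about 17% in these data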
Target sequence (P14735 whole entry, looked up): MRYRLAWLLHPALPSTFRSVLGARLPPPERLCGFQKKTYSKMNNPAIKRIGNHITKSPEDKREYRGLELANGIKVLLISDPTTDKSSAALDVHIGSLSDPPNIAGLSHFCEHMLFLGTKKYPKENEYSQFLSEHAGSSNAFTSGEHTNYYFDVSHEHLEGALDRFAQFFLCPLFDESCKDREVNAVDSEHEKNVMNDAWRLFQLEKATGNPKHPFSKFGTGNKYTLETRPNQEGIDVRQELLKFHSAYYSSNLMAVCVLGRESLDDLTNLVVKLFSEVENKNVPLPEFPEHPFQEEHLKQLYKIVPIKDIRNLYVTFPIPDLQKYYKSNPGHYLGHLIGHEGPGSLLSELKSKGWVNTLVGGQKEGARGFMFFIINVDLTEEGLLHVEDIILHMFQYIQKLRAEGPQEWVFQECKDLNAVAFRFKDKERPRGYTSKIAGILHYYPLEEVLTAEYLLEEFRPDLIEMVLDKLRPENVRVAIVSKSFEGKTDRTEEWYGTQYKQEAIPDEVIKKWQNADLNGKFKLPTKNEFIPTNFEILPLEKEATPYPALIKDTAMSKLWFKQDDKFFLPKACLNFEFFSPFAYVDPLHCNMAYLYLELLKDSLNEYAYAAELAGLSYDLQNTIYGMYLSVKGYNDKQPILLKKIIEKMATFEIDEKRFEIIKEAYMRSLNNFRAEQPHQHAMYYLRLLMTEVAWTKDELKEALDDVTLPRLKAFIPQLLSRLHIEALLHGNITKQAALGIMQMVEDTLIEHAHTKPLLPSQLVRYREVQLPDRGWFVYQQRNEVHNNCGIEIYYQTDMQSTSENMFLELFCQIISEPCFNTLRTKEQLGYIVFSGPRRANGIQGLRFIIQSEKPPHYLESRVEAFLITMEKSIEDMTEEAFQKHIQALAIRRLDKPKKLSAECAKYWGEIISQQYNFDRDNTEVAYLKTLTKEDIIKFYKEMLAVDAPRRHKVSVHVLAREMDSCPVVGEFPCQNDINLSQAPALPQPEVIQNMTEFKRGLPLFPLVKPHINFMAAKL
HDAC3 inhib: inhibitors of human histone deacetylase 3. actives 0.15% (n = 320,000). O15379. recombinant HDAC3, fluorogenic peptide/trypsin coupled, fluorescence. inhibition, % at 8.3 µM; in the data active = inhibition above about 26%, passing the limit was not always enough
IDE cell inh: inhibits human insulin-degrading enzyme in HEK cells. P14735. FAbetaB cleavage, fluorescence polarization. inhibition, % at 5.59 µM. actives 0.41% (n = 320,000). AID 434962;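 active = percent inhibition above the average of all tested compounds plus 3 SD, set per screening campaign, cut at about 16% in these data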;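 note: IDE supplied by intact live HEK cells; FP after avidin binding of uncleaved biotin substrate so inhibition keeps polarization high; 0% = DMSO wells and 100% = 60 µM reference IDE inhibitor Ii1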
* hit, by the source's call; i = inactive; u = inconclusive; x = no result shown; + = active, no number.

SMILES	LANA-H2B inh	SUMO Mot1 rescue	IDE act	HDAC3 inhib	IDE cell inh
CC(C)(C)OC(=O)NCCc1nnc(SCc2c(Cl)cccc2Cl)o1	0.8	x	-0.5	10.2	5.4
CCOc1ccc(N(C)S(=O)(=O)c2ccc(-c3ccc(=O)[nH]n3)s2)cc1	15.1*	420.9	3.2	0.4	9.9
Cc1cccc(NC(=O)C[n+]2ccccc2)c1	2.9	-8.5	0.1	-7.2	1.3
Nc1cc(OC(=O)c2ccc(F)cc2)nn1S(=O)(=O)c1ccc(F)cc1	1.9	7.4	5.2	60.0*	3.6
N#CC1(NC(=O)COC(=O)c2nc(Cl)c(Cl)c(N)c2Cl)CCCCC1	14.2*	1.0	8.6	1.7	4.5
C[C@H](NC(=O)c1ccccc1Cl)C(=O)OCc1cn2cc(Cl)ccc2n1	14.6*	-17.2	4.4	-2.0	1.2
O=C(NNC(=O)c1cccc([N+](=O)[O-])c1)c1ccncc1	1.1	-8.9	-0.5	-5.6	0.3
COc1cc2c(cc1NC(=O)c1ccncc1)oc1ccccc12	-4.4	289.8	-3.9	2.6	4.5
Cc1[nH]c(=O)nc(SCc2cccc(Cl)c2)c1C#N	5.7	1.2	1.9	1.6	1.6
COc1ccccc1NS(=O)(=O)c1cccc(C(=O)N2CC(C)OC(C)C2)c1 (stereo not given)	-2.0	42.9	-0.8	-2.5	-1.0
O=C(CSc1ncn[nH]1)CSc1ncn[nH]1	-1.4	-12.8	-1.3	37.0*	1.6
CCOc1ccccc1NC(=O)NCCN1CCCCC1	15.4*	i	2.8	-2.0	1.2
CC(C)(C)OC(=O)NCCCCCc1nnc(SCc2c(F)cccc2Cl)o1	14.4*	-18.9	-0.5	-1.4	6.9
COc1ccccc1N1CCN(C(=O)c2ccco2)CC1	16.5*	-15.0	0.1	-7.6	2.2
COCCN1CC(=O)N2C(c3cccc(OC)c3)c3[nH]c4ccccc4c3C[C@H]2C1=O (stereo not given in full)	0.8	-4.1	3.1	-3.9	0.7
CC(OC(=O)c1cccc(O)c1)C(=O)N(C)Cc1ccccc1 (stereo not given)	1.8	5.8	-4.2	9.0	2.4
COc1ccc(C(=O)Nc2cc(Cl)ccc2OC(=O)c2ccc(OC)cc2)cc1	-3.9	-8.4	-2.2	x	4.3
CCOC(=O)c1ccc(Oc2c(C)oc3c(CN4CCN(C)CC4)c(O)ccc3c2=O)cc1	1.6	356.7*	7.6	-81.4	3.5
CCCn1nnnc1SCC(=O)NCc1cccs1	98.3*	x	3.0	3.3	2.8
CC(C)C[C@H](NC(=O)c1[nH]cnc1C(=O)Nc1ccc(CNC(=O)OC(C)(C)C)cc1)C(=O)OCc1ccccc1	-0.2	325.3*	5.1	3.1	-1.1
COc1ccc(CCNC(=O)C(C)n2nc(C)n3c(cc4occc43)c2=O)cc1OC (stereo not given)	6.9	-3.9	2.7	-1.1	0.0
CCOC(=O)CN(C)C(=O)CCc1nnc(-c2ccsc2)o1	-2.1	610.6*	-0.8	-1.9	0.7
C[n+]1c2n(c3ccccc31)N=C(c1ccc(Cl)cc1)CS2	1.9	-14.7	7.5	55.0*	-1.3
O=C(Nc1ccccc1C(=O)O)c1cccc(NS(=O)(=O)c2ccc(Br)cc2)c1	0.5	-2.6	8.3	-1.3	-0.1
O=C(Nc1ccc2c(c1)OCCO2)c1cc(F)c(F)cc1Cl	-2.5	-17.8	2.9	1.0	-1.7
SMILES	LANA-H2B inh	SUMO Mot1 rescue	IDE act	HDAC3 inhib	IDE cell inh
CCc1cccc2c(C(=O)COC(=O)[C@@H]3CC(O)CN3S(=O)(=O)c3ccccc3[N+](=O)[O-])c[nH]c12 (stereo not given in full)	2.0	5.6	-4.4	2.9	3.0
CN1CCCC(OC(=O)c2cc(Br)ccc2Cl)C1 (stereo not given)	1.0	260.3*	4.1	11.1	3.7
CCOc1ccc(C(=O)C(CN2CCOCC2)c2ccccc2)cc1 (stereo not given)	x	286.9*	2.0	0.5	4.0
Cc1ccc2[nH]c(C(F)(F)F)cc(=O)c2c1	1.7	342.5*	2.3	6.0	8.2
COC(=O)C1=C(C)NC(C)=C(C(=O)OC)C1c1ccc(-c2cccc([N+](=O)[O-])c2)o1	1.3	-1.2	5.1	35.0*	2.0
O=C(COC(=O)COc1ccccc1)NCc1ccco1	17.6*	76.1	6.7	6.9	7.3
CCOC(=O)C1CCCN(S(=O)(=O)NC[C@H]2O[C@@H](n3cnc4c(N)ncnc43)[C@H](O)[C@@H]2O)C1 (stereo not given in full)	+	0.3	-5.1	-2.6	-1.7
CCN(c1ccccc1)S(=O)(=O)c1ccc(OC)c(NC(=O)CNC)c1	-2.6	7.5	1.9	1.5	-0.6
CNC(=O)COC(=O)c1cc(F)c(F)cc1Cl	20.4*	257.1	3.6	-8.4	7.2
CCCCNC(=O)C1c2cc(OC)c(OC)cc2C(=O)N(C)C1c1ccc(OC)cc1 (stereo not given)	-2.9	-4.8	-3.1	3.7	0.9
CC(=O)c1ccc(N2CCN(C3CCC(C(C)(C)C)CC3)CC2)cc1 (stereo not given)	-1.5	256.2*	4.5	1.6	1.9
CCCCn1c(=O)[nH]c2nc3cc(N)ccc3nc2c1=O	84.8*	65.2	2.6	5.2	9.7
O=C(NNC(=O)c1cc(Br)c(Br)s1)c1csc(N2CCOCC2)n1	2.1	346.6*	6.5	-8.5	4.6
CC1=NN(c2nc(-c3ccc(C)cc3)cs2)C(=O)C1N=Nc1ccc(C(N)=O)cc1 (stereo not given)	2.6	440.8*	1.5	-0.7	1.2
C/C(=N\NC(=O)c1ccc(Cn2cc(Br)cn2)o1)c1ccc(NC(=O)c2ccoc2C)cc1	x	x	1.9	x	x
C#CCOCCOCCOCCNc1nc(N2CCN(C(=O)[C@H](CCC(=O)O)n3cc(CN)nn3)CC2)nc(N2CCN(C(=O)[C@H](CCCCN)n3cc([C@@H](N)CC(N)=O)nn3)CC2)n1	x	-18.4	4.0	-16.1	5.6
Cc1ccc(N(C)S(=O)(=O)c2ccc(-c3ccc(=O)[nH]n3)s2)cc1C	3.3	157.4	1.7	3.2	-4.2
C[C@H](NC(=O)c1nc[nH]c1C(=O)NCc1ccc(CNC(=O)OC(C)(C)C)cc1)C(=O)OC(C)(C)C	-3.7	-11.2	-3.1	u	1.5
COc1cccc(/C=N/Nc2nc(-c3cccnc3)nc3ccccc23)c1	1.7	313.7*	3.7	-0.7	2.9
COc1ccccc1NS(=O)(=O)c1ccc(NC(=O)c2ccncc2)cc1	5.3	-8.3	0.5	-2.2	-3.7
CCCCn1c(N)c(N(CCC(C)C)C(=O)COC(=O)c2ccc3ccccc3c2)c(=O)[nH]c1=O	x	x	3.0	x	x
CCOC(=O)C1CCCN(C(=O)C2c3ccccc3Oc3ccccc32)C1 (stereo not given)	70.6*	67.1	0.5	0.0	-3.3
Cc1ccc(NC(=O)CCCOc2ccccc2)cc1S(=O)(=O)N1CCOCC1	20.0*	-1.1	-1.2	0.4	4.3
Cc1ccc(S(=O)(=O)N2CCCC(c3nc(-c4ccc(C)o4)no3)C2)cc1 (stereo not given)	1.7	-0.4	4.7	-1.9	3.7
CN(C#N)c1nc(N2CCOCC2)nc(N2CCOCC2)n1	41.2*	-16.6	-3.9	-1.7	-3.1
